In PubChem BioAssay AID602393 (Broad Institute, 2012):
The whole screen tested about 350,000 compounds, of which about 7,000 (2%) were called active. The sample holds actives, similar compounds and a random draw of the others, so the mix is not that of the screen. Unmarked numbers belong to inactive results. Cut-off read from the data, not from the text of the source: active = activation above about 40%; inconclusive = no clear call, values can overlap the other calls; inactive = below that.

Assay: raisers of Bmi1 knock-in reporter signal – mouse ES cells, Bmi1 luciferase knock-in, single point, esBAF inhibitor project, primary screen (AID 602393);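 note: 0% = median of the plate's neutral control wells and 100% = double that signal; a rise in the Bmi1 reporter signal indicates esBAF inhibition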
Conditions: 24 h, at 12.5 µM, active compounds read high, 100% = twice the neutral-well signal

Compound	reporter increase
C[C@@H]1CN([C@H](C)CO)S(=O)(=O)c2ccc(C#CCN(C)C)cc2O[C@@H]1CN(C)C(=O)C1CCCCC1	-0.287%
O=S(=O)(Nc1ncnc2sccc12)c1cccc(F)c1	-8.41%
COc1ccc(C(=O)NC(C)CCc2ccccc2)c(OC)c1 (stereo not given)	-1.75%
C[C@@H]1CN([C@H](C)CO)C(=O)c2cc(C#CC3CC3)cnc2O[C@H]1CN(C)C(=O)CC1CC1	3.96%
C[C@@H]1CN([C@H](C)CO)C(=O)CCCn2cc(nn2)CO[C@@H]1CN(C)Cc1ccc2cccnc2c1	-4.13%
CN1CCN(S(=O)(=O)c2ccc(NC(=O)c3ccco3)cc2)CC1	7.27%
C/C(=N\c1nc2ccccc2n1C)c1cc(Cl)ccc1O	-2.25%
O=C(c1ccccc1)N1CCN(c2cc(-c3ccccc3)nc3cc(-c4cccc(Cl)c4)nn23)CC1	-1.84%
COc1ccc(CNC(=O)c2cc(=O)c3c(C)cc(C)cc3o2)cc1	1.4%
COc1ccccc1CNC(=O)C[C@@H]1C[C@H]2c3cc(NC(=O)CN(C)C)ccc3O[C@H]2[C@@H](CO)O1	0.071%
COc1ccccc1/C=N/Nc1nc(C)c(C(C)=O)s1	43.3% (active)
CCn1c(Cc2cccs2)nnc1SCC(=O)c1ccc(C)cc1	25.1%
OC(c1ccccc1)c1nc(-c2cnc3ccccc3c2)cs1 (stereo not given)	50.7% (active)
N#CCC(=O)NC(=O)NCC1CC1	6.44%
CO[C@H]1CN(C)C(=O)c2cc(NS(=O)(=O)c3ccccc3C)ccc2OC[C@@H](C)NC[C@@H]1C	1.69%
O=C(CN1CCCCCC1)Nc1ccc(Br)cc1Br	56.9% (active)
O=C(N/N=C/c1c[nH]c2ccccc12)c1ccccc1O	51.9% (active)
Cn1nnc2cc(C(=O)NCCC3=CCCCC3)ccc21	-7.14%
CS(=O)(=O)Nc1ccc2c(c1)[C@@H]1C[C@H](CC(=O)NCc3ccccn3)O[C@@H](CO)[C@@H]1O2	0.762%
CC(=O)N1[C@@H](CO)[C@@H]2c3ccccc3N(S(=O)(=O)c3ccccc3)C[C@@H]21	0.543%
Cc1cc2c(=O)n(C)c(SCC(=O)c3cc4ccccc4o3)nc2s1	-5.28%
CN1c2ccc(C3=CCCCC3)cc2[C@H]2[C@H](CCN2S(=O)(=O)c2ccccc2)[C@@H]1CO	3.61%
Cc1ccccc1S(=O)(=O)NCC[C@@H]1CC[C@H](NC(=O)C2CCC2)[C@@H](CO)O1	-0.558%
CCCC(=O)Nc1ccc2c(c1)C(=O)N(C)[C@H]1CC[C@@H](CC(=O)NCc3cccc(F)c3)O[C@H]1CO2	11.9%
C[C@@H]1CN([C@@H](C)CO)C(=O)CCCn2cc(nn2)CO[C@@H]1CN(C)Cc1ccccc1C(=O)O	-3.04%
O=C(NCCc1c[nH]c2ccccc12)c1cccc(Br)c1	11.6%
O=C(CN1CCCSc2ccccc21)N1CCN(S(=O)(=O)c2cccc(F)c2)CC1	2.16%

Compound	reporter increase
Cc1ccc(C)c(NC2=NCC(=O)N2c2ccc3c(c2)OCCO3)c1	47.5% (active)
COCc1cn(CC[C@H]2CC[C@H](NC(=O)Cc3cccnc3)[C@H](CO)O2)nn1	1.37%
CCOc1cccc2cc(C(=O)OCC(=O)Nc3c(C)cccc3CC)c(=O)oc12	50.3% (active)
Cc1ccc(-c2csc(NC(=O)C3=COCCO3)n2)cc1C	43.9% (active)
O=C(C1CCC1)N1C[C@H]2[C@@H](c3ccccc31)[C@H](CO)N2C(=O)Nc1cccc(F)c1	-1.72%
C[C@@H]1CN([C@@H](C)CO)S(=O)(=O)c2ccc(C#Cc3ccccc3)cc2O[C@@H]1CN(C)C(=O)C1CC1	-5.48%
O=C(Nc1ccc2c(c1)CCC2)c1ccc(Br)s1	21.7%
C[n+]1cc(-c2ccccc2)oc1-c1ccccc1	51.8% (active)
Cc1ccnc(NC(=O)CNC(=O)c2ccccc2)c1	20.5%
CCOC(=O)C1(Cc2ccccc2C)CCCN(S(C)(=O)=O)C1 (stereo not given)	-5.66%
C[C@H](CO)N1C[C@H](C)[C@@H](CN(C)C(=O)C2CCC2)Oc2cc(C3=CCCCC3)ccc2S1(=O)=O	0.47%
CCOc1c2ccc(C(=O)NCc3ccc4c(c3)OCO4)cc2nn1C	-7.4%
CCCN(C)C[C@H]1Oc2ncc(-c3cccnc3)cc2C(=O)N([C@@H](C)CO)C[C@@H]1C	5.67%
O=C(Nc1cccc2ccccc12)NC1CC1	-6.94%
O=C(Cn1nnc(-c2ccccc2)n1)NC(=O)NC1CCCC1	-2.48%
O=C(CCc1ccccc1)NNC(=O)COc1ccc(Cl)cc1	-7.85%
COc1ccc(/C=N/Nc2nc3ccccc3o2)cc1OC	45.9% (active)
COCCNC(=O)c1ccc2nc(Cc3ccc(OC)c(OC)c3)oc2c1	48.6% (active)
O=C(c1cccc(F)c1)N1CC[C@@H]2[C@@H](CO)Nc3ccc(C#Cc4cccc(F)c4)cc3[C@@H]21	2.36%
CC(=O)N1[C@H](CO)[C@H](c2ccc(-c3ccccc3)cc2)[C@H]1CNC(=O)C1CC1	2.48%
COCC(=O)Nc1ccc2c(c1)C(=O)N(C)C[C@H](OC)[C@@H](C)CN(C(=O)Cc1cccnc1)[C@@H](C)CO2	-0.572%
COc1cccc(C(=O)Nc2nc3ccc(S(C)(=O)=O)cc3s2)c1	50.7% (active)
COc1ccc(NC(=O)Nc2ccc3c(c2)C(=O)N([C@H](C)CO)C[C@@H](C)[C@H](CN(C)C(=O)Cc2ccccc2)OCCCC[C@H](C)O3)cc1	15.2%
O=C(NCCCN1CCCCCC1)c1ccc(N2CCCC2=O)cc1	-4.86%
CC(=O)Nc1ccc2c(c1)C(=O)N(C)[C@@H]1CC[C@H](CC(=O)NCc3ccccc3)O[C@H]1CO2	-6.55%
CCCCC(=O)Nc1cc(C)c2c(=O)oc3ccccc3c2n1	-4.09%
O=C(C[C@@H]1C[C@@H]2c3cc(NC(=O)C4CCOCC4)ccc3O[C@@H]2[C@H](CO)O1)NCc1ccncc1	-0.887%

Compound	reporter increase
O=C(Cc1c(F)cccc1Cl)N1CCN(C(=O)c2ccco2)CC1	3.68%
O=C(Nc1ccccc1)c1ccc2nsnc2c1	28.4%
COc1ccc(CNc2ncnc3ccccc23)cc1	-11.7%
c1ccc(-c2cc(-c3ccccc3)[nH]n2)cc1	42.5% (active)
CCS(=O)(=O)N1[C@H](C#N)[C@H](c2ccc(-c3cccc(F)c3)cc2)[C@@H]1CO	2.95%
CC(=O)c1ccc2c(ccc3ccccc32)c1	43.2% (active)
C[C@@H]1CCCCO[C@@H](CN(C)C(=O)Cc2ccccc2)[C@H](C)CN([C@@H](C)CO)C(=O)c2cc(NC(=O)Nc3ccc(F)cc3)ccc2O1	1.88%
CC1CCCC(C)N1C(=O)CN1CCN(c2nc(-c3ccc(F)cc3)cs2)CC1 (stereo not given)	7.37%
Cc1cc(Cl)nc(NC(=O)Nc2cccc(Cl)c2)n1	74.9% (active)
Cc1noc(C)c1CCC(=O)N1CCCC(CO)(Cc2ccccc2)C1 (stereo not given)	73.8% (active)
COc1ccccc1-c1c(C)nn2c(C)c(C(C)=O)cnc12	-4.24%
O=[N+]([O-])c1ccc2c(c1)Nc1nc3ccccc3nc1N2	47.3% (active)
Cc1ccccc1S(=O)(=O)NCC[C@@H]1CC[C@@H](NS(=O)(=O)c2ccccc2C)[C@@H](CO)O1	2.87%
CCC(=O)Nc1ccc2c(c1)C(=O)N(C)C[C@@H](OC)[C@@H](C)CN(Cc1ccccc1OC)[C@H](C)CO2	-3.34%
Cc1ccc(S(=O)(=O)Nc2ccc3c(c2)C(=O)N([C@H](C)CO)C[C@@H](C)[C@H](CN(C)S(=O)(=O)c2cccs2)OCCCC[C@@H](C)O3)cc1	5.34%
CCNC(=O)[C@H]1[C@H](CO)[C@H]2Cn3c(ccc(/C=C/c4ccccc4)c3=O)[C@@H]1N2C(=O)C1CCC1	0.423%
CN(C)C(=O)c1cccc(-c2ccc3c(c2)[C@H]2[C@H](CCN2C(=O)c2cccnc2)[C@H](CO)N3)c1	-0.408%
Cc1nnc(NC(=O)c2ccc3nccnc3c2)s1	16.2%
C[C@@H]1CN([C@@H](C)CO)C(=O)c2cc(NS(=O)(=O)c3ccccc3)ccc2O[C@H]1CN(C)S(=O)(=O)c1ccc(Cl)cc1	11.7%
Cc1ccc(Nc2ncnc3c2cnn3C)c(C)c1	-6%
CCc1c(C)nc2cc(-c3cccs3)[nH]n2c1=O	48.4% (active)
CCC(=O)Nc1ccc2c(c1)OC[C@@H](C)N(Cc1ccccn1)C[C@H](C)[C@@H](OC)CN(C)C2=O	-3.64%
CCCNC(=O)Nc1ccc2c(c1)C(=O)N(C)C[C@H](OC)[C@H](C)CN(Cc1cccnc1)[C@@H](C)CO2	-1.39%
CCC(=O)N1C[C@H]2[C@@H](c3ccccc31)[C@H](CO)N2Cc1ccccc1F	-1.5%
C[C@@H]1CCCCO[C@@H](CN(C)C(=O)NC2CCCCC2)[C@H](C)CN([C@H](C)CO)C(=O)c2cc(NC(=O)c3ccccc3)ccc2O1	8.88%
CCCC(=O)Nc1ccc2c(c1)OC[C@H](C)N(S(=O)(=O)c1cn(C)cn1)C[C@@H](C)[C@H](OC)CN(C)C2=O	-1.9%
